This note sets out measurements from PubChem BioAssay (Tox21).

A number with no mark means an inactive call. The source made the active and inactive calls. The call rests on the fitted dose curve; in most records, active means well fitted curve in the direction sought with a large enough effect in the repeat runs; inconclusive means weak or mixed curves; inactive means flat fitted curve, though single readings scatter.
On the % scale 0 is the no-effect control and ±100 the full control effect.

The nature of the first assay: qHTS assay to test for compound auto fluorescence at 590 nm (red) in HepG2 cells (AID 720674). As to conditions: HepG2 autofluorescence, red 540/590 nm, 1 h; series mostly up to 91.3 µM; fluorescence, relative to Rose Bengal: at the top concentration. The method, boiled down: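 1 hr compound incubation on HepG2 cells, 37 C, 5% CO2; plate read ex 540 nm / em 590 nm; intensities reported as Rose Bengal sodium equivalents.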
A general note: Quantitative high-throughput screening tests each substance at several concentrations.
As for `CCCCCCCCCCCl`, the “fluorescence, relative to Rose Bengal” value is -0.116% [at 95.7 µM].

Turning to `CCC(C)OC(=O)N1CCCCC1CCO` (stereo not drawn), the “fluorescence, relative to Rose Bengal” value is 0.0042%.

Turning to `CO`, the molecule was classed as inactive.

Consider `CCCCc1ccc2cccc(S(=O)(=O)O)c2c1`, for which the “fluorescence, relative to Rose Bengal” value was 0.143%.

For `Nc1cc(N)cc(C(=O)O)c1`, the “fluorescence, relative to Rose Bengal” value is -0.829%.

For the molecule `N#CC1(O)CCCCC1`, the “fluorescence, relative to Rose Bengal” value is 0.0024%.

Regarding `CCCCN(CCO)CCO`, the “fluorescence, relative to Rose Bengal” value was 0.0626%.

`CCCOCC(C)OCC(C)O` (stereo not drawn): the “fluorescence, relative to Rose Bengal” value was 0.0629% [at 95.7 µM].

With `CCC(C(=O)NC(N)=O)c1ccccc1` (stereo not drawn), the result was inactive.

As to `c1ccc(SCCSc2ccccc2)cc1`, the “fluorescence, relative to Rose Bengal” value was -0.139%.

For the molecule `CC(=O)OC(C)(C)C`, the “fluorescence, relative to Rose Bengal” value is -0.011%.

In the case of `CC(=O)NC(Cc1ccccc1)C(=O)O` (stereo not drawn), the “fluorescence, relative to Rose Bengal” value was 0.126% [at 46 µM].

As for `COc1cccc(OC)c1`, the “fluorescence, relative to Rose Bengal” value was -0.0989%.

As to `CCn1cc(C(=O)O)c(=O)c2cc(F)c(N3CCN(C)CC3)cc21`, the “fluorescence, relative to Rose Bengal” value is 0.112% [at 46 µM].

In the case of `C[C@H](O)C(=O)Nc1c(I)c(C(=O)NC(CO)CO)c(I)c(C(=O)NC(CO)CO)c1I`, the fluorescence, relative to Rose Bengal was 0.0368% [at 18.6 µM].

Consider `NS(=O)(=O)c1cc2c(cc1C(F)(F)F)NC(Cc1ccccc1)NS2(=O)=O` (stereo not drawn), for which the fluorescence, relative to Rose Bengal is 0.0251% [at 18.6 µM].

In the case of `COc1cccc(Br)c1`, the “fluorescence, relative to Rose Bengal” value was 0.184%.

Take `Fc1ccccc1-c1ccccc1`: the “fluorescence, relative to Rose Bengal” value was 0.0146% [at 95.7 µM].

Consider `C=CCn1c(=O)n([C@@H]2O[C@H](CO)[C@@H](O)[C@H]2O)c2nc(N)[nH]c(=O)c21`, for which the “fluorescence, relative to Rose Bengal” value was 0.343% [at 46 µM].

For `CCCC(C)C(=O)O` (stereo not drawn), the “fluorescence, relative to Rose Bengal” value was -0.135%.

In the case of `Cc1cc(C)c(NC(=O)CN(CC(=O)O)CC(=O)O)c(C)c1Br`, the “fluorescence, relative to Rose Bengal” value was -0.374% [at 46 µM].

For `C=C(C)C(=O)OCCC(C)OC(=O)C(=C)C` (stereo not drawn), the “fluorescence, relative to Rose Bengal” value was 0.145%.

With `Cc1ccc(N)cc1[N+](=O)[O-]`, the “fluorescence, relative to Rose Bengal” value was -0.0617%.

Consider `CO[Si](OC)(OC)OC`, for which the “fluorescence, relative to Rose Bengal” value was -0.164%.

For the molecule `CC(C)c1cccc(O)c1`, the “fluorescence, relative to Rose Bengal” value is -0.0418% [at 95.7 µM].

As for `CCCCCCCCCCC1CO1` (stereo not drawn), the “fluorescence, relative to Rose Bengal” value is -0.589%.

Consider `COc1cc(CCC(C)=O)ccc1O`, for which the “fluorescence, relative to Rose Bengal” value was -0.0331%.

As to `CC(C)CCCCCCN`, the “fluorescence, relative to Rose Bengal” value was 0.261%.

With `CCCCNc1ccccc1`, the “fluorescence, relative to Rose Bengal” value is -0.0498%.

As for `O=C(O)/C=C/c1ccc(Cn2ccnc2)cc1`, the fluorescence, relative to Rose Bengal is 0.61% [at 18.6 µM].

Another assay can be described thus: qHTS assay to test for compound auto fluorescence at 535 nm (green) in HepG2 cells (AID 720675). To be noted: green autofluorescence 485/535 nm, 1 h; series mostly up to 91.3 µM; fluorescence, % of fluorescein control: at the top concentration.
Regarding `CCCCCCCCCCCl`, the “fluorescence, % of fluorescein control” value was -0.151% [at 95.7 µM].

With `CCC(C)OC(=O)N1CCCCC1CCO` (stereo not drawn), the “fluorescence, % of fluorescein control” value is 0.0061%.

Consider `CCCCc1ccc2cccc(S(=O)(=O)O)c2c1`, for which the “fluorescence, % of fluorescein control” value is -0.0756%.

Turning to `Nc1cc(N)cc(C(=O)O)c1`, the “fluorescence, % of fluorescein control” value was 3.56%.

For the molecule `CCCCN(CCO)CCO`, the “fluorescence, % of fluorescein control” value was -0.001%.

With `CCCOCC(C)OCC(C)O` (stereo not drawn), the “fluorescence, % of fluorescein control” value is 0.0121% [at 95.7 µM].

As to `c1ccc(SCCSc2ccccc2)cc1`, the “fluorescence, % of fluorescein control” value is 0.0052%.

With `CC(=O)OC(C)(C)C`, the “fluorescence, % of fluorescein control” value was 0.0036%.

Turning to `CC(=O)NC(Cc1ccccc1)C(=O)O` (stereo not drawn), the “fluorescence, % of fluorescein control” value was -0.0021% [at 46 µM].

Turning to `COc1cccc(OC)c1`, the “fluorescence, % of fluorescein control” value is -0.0004%.

As for `NS(=O)(=O)c1cc2c(cc1C(F)(F)F)NC(Cc1ccccc1)NS2(=O)=O` (stereo not drawn), the fluorescence, % of fluorescein control was -0.0381% [at 18.6 µM].

On to `COc1cccc(Br)c1`, for which the “fluorescence, % of fluorescein control” value is 0.0428%.

For the molecule `Fc1ccccc1-c1ccccc1`, the “fluorescence, % of fluorescein control” value was 0.0083% [at 95.7 µM].

On to `C=CCn1c(=O)n([C@@H]2O[C@H](CO)[C@@H](O)[C@H]2O)c2nc(N)[nH]c(=O)c21`, for which the “fluorescence, % of fluorescein control” value was 0.133% [at 46 µM].

Turning to `CCCCCCOC(=O)c1ccccc1O`, the “fluorescence, % of fluorescein control” value was 0.0327%.

With `Cc1cc(C)c(NC(=O)CN(CC(=O)O)CC(=O)O)c(C)c1Br`, the “fluorescence, % of fluorescein control” value is 0.0051% [at 46 µM].

Turning to `NS(=O)(=O)c1cc2c(cc1Cl)NC(CSCc1ccccc1)=NS2(=O)=O`, the fluorescence, % of fluorescein control is 0.0219% [at 18.6 µM].

As to `N#CCc1ccccc1[N+](=O)[O-]`, the “fluorescence, % of fluorescein control” value was -0.125%.

In the case of `C=C(C)C(=O)OCCC(C)OC(=O)C(=C)C` (stereo not drawn), the “fluorescence, % of fluorescein control” value was -0.115%.

Turning to `Cc1ccc(N)cc1[N+](=O)[O-]`, the “fluorescence, % of fluorescein control” value is -0.0104%.

On to `CO[Si](OC)(OC)OC`, for which the “fluorescence, % of fluorescein control” value is -0.0176%.

As to `CC(C)c1cccc(O)c1`, the “fluorescence, % of fluorescein control” value was -0.161% [at 95.7 µM].

With `CCCCCCCCCCC1CO1` (stereo not drawn), the “fluorescence, % of fluorescein control” value is -0.0891%.

Regarding `COc1cc(CCC(C)=O)ccc1O`, the “fluorescence, % of fluorescein control” value was -0.0904%.

On to `CCCCNc1ccccc1`, for which the “fluorescence, % of fluorescein control” value was -0.31%.

Regarding `CC(C)(O)c1ccccc1`, the “fluorescence, % of fluorescein control” value is -0.141%.

As for `O=C(O)/C=C/c1ccc(Cn2ccnc2)cc1`, the fluorescence, % of fluorescein control was 0.0058% [at 18.6 µM].

Turning to `Cc1ccccc1C(=O)O`, the “fluorescence, % of fluorescein control” value was 0.0056%.

The next assay in a line: qHTS assay to test for compound auto fluorescence at 460 nm (blue) in HEK293 cells (AID 720678). To be noted: blue autofluorescence 405/460 nm; series mostly up to 91.3 µM; fluorescence, % of triamterene: at the top concentration. The method, boiled down:
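Measured: blue fluorescence (Ex 405/Em 460 nm) of compound-treated HEK293 cells, incubated overnight at 37C with 5% CO2 and scaled to triamterene equivalents.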
For `CCCCCCCCCCCl`, the “fluorescence, % of triamterene” value was 0.0125% [at 95.7 µM].

For the molecule `CCC(C)OC(=O)N1CCCCC1CCO` (stereo not drawn), the “fluorescence, % of triamterene” value is 0.0239%.

In the case of `CO`, the Potency result was “inactive”.

On to `CCCCc1ccc2cccc(S(=O)(=O)O)c2c1`, for which the “fluorescence, % of triamterene” value was -0.0468%.

`Nc1cc(N)cc(C(=O)O)c1`: the “fluorescence, % of triamterene” value is 1.89%.

On to `N#CC1(O)CCCCC1`, for which the “fluorescence, % of triamterene” value is 0.0557%.

`CCCCN(CCO)CCO`: the “fluorescence, % of triamterene” value is -0.134%.

As to `CCCOCC(C)OCC(C)O` (stereo not drawn), the “fluorescence, % of triamterene” value is 0.0105% [at 95.7 µM].

As to `CCC(C(=O)NC(N)=O)c1ccccc1` (stereo not drawn), the Potency entry is “inactive”.

In the case of `c1ccc(SCCSc2ccccc2)cc1`, the “fluorescence, % of triamterene” value is 0.0139%.

Take `CC(=O)OC(C)(C)C`: the “fluorescence, % of triamterene” value was -0.0192%.

Turning to `CC(=O)NC(Cc1ccccc1)C(=O)O` (stereo not drawn), the “fluorescence, % of triamterene” value is -0.113% [at 46 µM].

Turning to `COc1cccc(OC)c1`, the “fluorescence, % of triamterene” value is -0.0417%.

For the molecule `CCn1cc(C(=O)O)c(=O)c2cc(F)c(N3CCN(C)CC3)cc21`, the “fluorescence, % of triamterene” value was -0.0317% [at 46 µM].

Consider `C[C@H](O)C(=O)Nc1c(I)c(C(=O)NC(CO)CO)c(I)c(C(=O)NC(CO)CO)c1I`, for which the fluorescence, % of triamterene is -0.0154% [at 18.6 µM].

With `NS(=O)(=O)c1cc2c(cc1C(F)(F)F)NC(Cc1ccccc1)NS2(=O)=O` (stereo not drawn), the fluorescence, % of triamterene is 0.0799% [at 18.6 µM].

For the molecule `COc1cccc(Br)c1`, the “fluorescence, % of triamterene” value was -0.0505%.

On to `Fc1ccccc1-c1ccccc1`, for which the “fluorescence, % of triamterene” value is -0.161% [at 95.7 µM].

As to `C=CCn1c(=O)n([C@@H]2O[C@H](CO)[C@@H](O)[C@H]2O)c2nc(N)[nH]c(=O)c21`, the “fluorescence, % of triamterene” value is 0.0097% [at 46 µM].

Consider `CCCCCCOC(=O)c1ccccc1O`, for which the “fluorescence, % of triamterene” value was 0.0526%.

`CCCC(C)C(=O)O` (stereo not drawn): the “fluorescence, % of triamterene” value was -0.149%.

For the molecule `Cc1cc(C)c(NC(=O)CN(CC(=O)O)CC(=O)O)c(C)c1Br`, the “fluorescence, % of triamterene” value was -0.0253% [at 46 µM].

Consider `NS(=O)(=O)c1cc2c(cc1Cl)NC(CSCc1ccccc1)=NS2(=O)=O`, for which the fluorescence, % of triamterene was -0.0281% [at 18.6 µM].

Regarding `N#CCc1ccccc1[N+](=O)[O-]`, the “fluorescence, % of triamterene” value is -0.0819%.

Consider `C=C(C)C(=O)OCCC(C)OC(=O)C(=C)C` (stereo not drawn), for which the “fluorescence, % of triamterene” value is -0.0278%.

Regarding `Cc1ccc(N)cc1[N+](=O)[O-]`, the “fluorescence, % of triamterene” value is -0.419%.

In the case of `CO[Si](OC)(OC)OC`, the “fluorescence, % of triamterene” value was -0.002%.

In the case of `CC(C)c1cccc(O)c1`, the “fluorescence, % of triamterene” value was 0.0266% [at 95.7 µM].

Regarding `CCCCCCCCCCC1CO1` (stereo not drawn), the “fluorescence, % of triamterene” value is -0.0491%.

For `COc1cc(CCC(C)=O)ccc1O`, the “fluorescence, % of triamterene” value is -0.0361%.

As to `CC(C)CCCCCCN`, the “fluorescence, % of triamterene” value was -0.0173%.

As for `CCCCNc1ccccc1`, the “fluorescence, % of triamterene” value is -0.0953%.

Take `CC(C)(O)c1ccccc1`: the “fluorescence, % of triamterene” value was 0.0212%.

For the molecule `O=C(O)/C=C/c1ccc(Cn2ccnc2)cc1`, the fluorescence, % of triamterene was -0.0046% [at 18.6 µM].

Take `Cc1ccccc1C(=O)O`: the “fluorescence, % of triamterene” value was 0.0104%.
